Hit rate of the full screen: of about 310,000 compounds, about 14,000 (4.5%) showed an effect of 50% or more. Effects have a minus sign here. What follows is part of a selection rich in strong results, with near analogues and random picks from the rest.
Molecular target: human ether-à-go-go-related gene (hERG) potassium channel (human, UniProt Q12809)
Assay: primary screen, population patch clamp on CHO cells stably expressing hERG; higher = less effect of the substance
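Further: peak tail current of the secondary pulse compared with the same well before compound.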

Sequence of human ether-à-go-go-related gene (hERG) potassium channel (Q12809 whole entry, looked up): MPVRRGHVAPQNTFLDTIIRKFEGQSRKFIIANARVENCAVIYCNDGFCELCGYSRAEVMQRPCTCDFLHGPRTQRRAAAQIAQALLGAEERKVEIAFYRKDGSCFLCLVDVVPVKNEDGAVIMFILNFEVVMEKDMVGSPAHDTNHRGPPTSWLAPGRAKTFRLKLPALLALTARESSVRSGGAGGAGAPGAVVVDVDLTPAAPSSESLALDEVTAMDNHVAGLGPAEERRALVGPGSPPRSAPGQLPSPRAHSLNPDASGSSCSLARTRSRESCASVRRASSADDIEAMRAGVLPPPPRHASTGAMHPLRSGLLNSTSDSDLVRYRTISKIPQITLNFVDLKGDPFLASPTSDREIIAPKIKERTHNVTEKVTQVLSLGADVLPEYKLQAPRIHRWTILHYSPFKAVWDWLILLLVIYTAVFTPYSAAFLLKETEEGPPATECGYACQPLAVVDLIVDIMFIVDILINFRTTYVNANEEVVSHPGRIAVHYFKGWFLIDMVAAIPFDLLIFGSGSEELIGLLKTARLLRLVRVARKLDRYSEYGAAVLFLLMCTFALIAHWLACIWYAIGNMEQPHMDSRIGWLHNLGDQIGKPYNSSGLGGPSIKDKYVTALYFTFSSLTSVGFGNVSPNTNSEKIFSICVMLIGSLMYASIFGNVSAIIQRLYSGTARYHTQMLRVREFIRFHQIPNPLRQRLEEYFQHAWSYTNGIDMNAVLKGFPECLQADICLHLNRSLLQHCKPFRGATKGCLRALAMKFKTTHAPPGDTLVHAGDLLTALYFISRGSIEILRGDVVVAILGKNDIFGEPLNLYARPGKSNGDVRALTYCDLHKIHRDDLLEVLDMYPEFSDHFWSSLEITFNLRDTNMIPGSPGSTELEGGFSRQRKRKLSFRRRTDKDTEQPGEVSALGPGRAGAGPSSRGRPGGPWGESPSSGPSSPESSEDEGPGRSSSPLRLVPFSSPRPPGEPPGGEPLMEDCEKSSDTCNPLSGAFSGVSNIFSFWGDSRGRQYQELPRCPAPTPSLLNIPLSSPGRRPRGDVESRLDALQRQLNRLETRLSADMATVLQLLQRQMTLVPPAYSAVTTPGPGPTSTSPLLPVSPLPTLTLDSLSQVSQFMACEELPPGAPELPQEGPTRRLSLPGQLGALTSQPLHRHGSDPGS

Structure (SMILES)	hERG current change (%, negative = inhibition) at 10uM
COc1ccc(CNC(=O)c2coc(=O)c3ccccc23)cc1	-27.3%
CCN(CC(=O)NCc1ccc(F)cc1)C(=O)c1ccc2c(c1)OCO2	-5.66%
O=C(CN1CCN(Cc2ccccc2Cl)CC1)N/N=C/C=C/c1ccccc1[N+](=O)[O-]	-71.6%
COc1ccccc1N1CCN(C(=O)CCc2ccccc2)CC1	-11.4%
CCCCCCn1c(N2CCCC2)nc2c1c(=O)n(C)c(=O)n2C	-1.96%
CN1CCN(C(=O)c2ccc3c(c2)N(C)C(=O)/C(=C/c2cccc(Cl)c2)S3)CC1	-55.1%
CCCCNC(=O)c1nn2cc(Br)cnc2c1Br	-62.3%
CN(C)c1ccc(/C=C(\NC(=O)c2ccccc2)C(=O)NCCN2CCOCC2)cc1	-19.9%
CC(=O)c1ccc(N2CCN(C(=O)COc3ccccc3F)CC2)c(F)c1	-39.7%
COC(=O)c1[nH]c2ccccc2c1NC(=O)CN1CCCCCC1	-21.5%
CC(=O)c1ccc(N2C(=NC(=O)COc3ccccc3)SC3CS(=O)(=O)CC32)cc1 (stereo not shown)	-3.89%
O=C(COc1ccc(S(=O)(=O)NC2CCCCC2)cc1)NC1CCCC1	-8.19%
O=C(O)c1ccccc1-c1ccccc1C(=O)Nc1ccc2c(c1)[nH]c(=O)c1ccccc12	24.5%
CC(C)C(=O)Nc1cccc(-c2cnc3ccccc3n2)c1	4.12%
O=C(N/N=C/c1cccc(Br)c1)c1ccc(N2CCCC2=O)cc1	-57.6%
CCCCn1c(O)c(C(CC)=NCc2cc(OC)cc(OC)c2)c(=O)[nH]c1=O	-13.8%
C=CCn1c(COc2ccccc2)nnc1SCC(=O)O	-3.46%
O=C(NCCN1CCOCC1)c1ccc2c(c1)N(Cc1ccc(Cl)cc1)CCS2	-29.8%
Cc1c(Br)c([N+](=O)[O-])nn1CC(=O)Nc1ccc(C(N)=O)cc1	-2.84%
COc1ccccc1N1CCN(CC(O)COc2c(OC)cccc2OC)CC1.Cl (stereo not shown)	-48.4%
NS(=O)(=O)c1ccc(NCc2ccccc2OCc2ccccc2F)cc1	-2.39%
O=C(OCC(=O)N1CCN(C(=O)c2ccco2)CC1)c1ccccc1Cc1ccccc1	-56.3%

Structure (SMILES)	hERG current change (%, negative = inhibition) at 10uM
CC(=O)c1c2c3c(cccc3n(C)c1=O)C(=O)c1ccccc1-2	-1.1%
CCN(CC)S(=O)(=O)c1ccc(OC)c(NC(=O)c2cccc([N+](=O)[O-])c2C)c1	-63.8%
COc1ccc(CCNC(=O)Cn2nnc(-c3cccs3)n2)cc1OC	-7.76%
CCOC(=O)C1(CCCc2ccccc2)CCN(C(=O)CCN2CCCCC2=O)CC1	-62.8%
O=C(OCC(=O)N1CCN(C(=O)c2ccco2)CC1)c1cc(S(=O)(=O)Nc2ccc(Cl)cc2)ccc1O	-64.6%
Cn1c2ccccc2c2cnn(CC(=O)N3CCC4(CC3)OCCO4)c(=O)c21	-22.2%
Cl.OCCCCNCc1cc(Br)ccc1OCc1ccccc1	-61.8%
Fc1ccccc1NC(=S)N1CCN(C/C=C/c2ccccc2)CC1	-23.4%
CC1(C)CC(=O)C=C(C(=O)NC2CCCc3c2cnn3-c2cc(F)cc(F)c2)O1 (stereo not shown)	-2.03%
O=C(CSc1nc2c(c(=O)n1-c1ccc(F)cc1)SCC2)NCC1CCCO1 (stereo not shown)	-2.45%
O=C(Cn1[nH]c(=O)c2ccccc2c1=O)OCC(=O)N(Cc1ccccc1)Cc1ccccc1	4.4%
CC(NC(=O)Nc1nnc(C(F)(F)F)s1)(C(F)(F)F)C(F)(F)F	-7.61%
O=c1cc(O)c2c(=O)n(-c3ccccc3)c3c(c2o1)CCCCC3	-0.822%
CC1=C/C(=N\OS(=O)(=O)c2ccccc2)C(C)=CC1=O	-9.37%
O=C(COc1ccc(Cl)cc1)N1CCN(Cc2ccc3c(c2)OCO3)CC1	-52.6%
Cc1ccccc1OCCCCCCN1CCNCC1.O=C(O)C(=O)O	-1.56%
CC(C)(C)c1ccc(C(=O)NCCC(=O)NCc2ccco2)cc1	-36.1%
Cl.OC(CNC1CCCC1)COc1ccc(F)cc1 (stereo not shown)	5.27%
CCOC(=O)c1ccccc1NC(=O)COC(=O)CCC(=O)c1ccccc1	16.3%
CCCN(Cc1ccccc1)C(=S)Nc1ccc(OC(F)F)cc1	-41%
Cc1c(C(=O)Nc2ccc3oc(-c4cccnc4)nc3c2)oc2ccccc12	-16.8%
CC1CCN(C(=O)c2ccc(CSc3nc4ccncc4n3Cc3ccc(F)cc3)cc2)CC1	-46%

Structure (SMILES)	hERG current change (%, negative = inhibition) at 10uM
CCn1cc(CN2CCC(Oc3ccc(C(=O)N4CCCCC4)cc3)CC2)cn1	-5.09%
Cc1ccc(C(=O)CSc2cc(C)[nH]c(=O)n2)cc1	6.76%
CN(CC(O)COCc1ccc2c(c1)OCO2)C1CCCCC1.Cl (stereo not shown)	-20.6%
CN(C)CC/C=C1/c2ccc(F)cc2Sc2ccc(Cl)cc21.Cl	5.06%
CC(C)COP(=O)(OCC(C)C)C(O)c1ccccc1F (stereo not shown)	-1.27%
CCOC(=O)C1(CCOc2ccccc2)CCN(Cc2ccc(C)o2)CC1	-75%
O=S(=O)(c1ccc(Oc2ncnc3scc(-c4ccccc4)c23)cc1)N1CCOCC1	-0.503%
Cc1ccc(NC(=O)Cn2cnc3cc([N+](=O)[O-])ccc3c2=O)cc1	0.77%
CC(C)(C)c1ccc(Cn2c(=N)n(CC(O)c3ccco3)c3ccccc32)cc1.Cl (stereo not shown)	-71.9%
CC1(c2ccccc2)NC(=O)N(CC(=O)N2CCN(S(=O)(=O)c3cccc([N+](=O)[O-])c3)CC2)C1=O (stereo not shown)	5.57%
CCc1ccccc1NC(=O)CN(C)C(=O)CSc1nc2cc(Cl)ccc2s1	17.8%
COc1ccc(/C=C/c2cc(C(F)(F)F)on2)cc1	16.4%
CCOC(=O)C(C)Oc1cccc2c(=O)n(CC(=O)NCc3ccc(F)cc3)ccc12 (stereo not shown)	-4.43%
CC1(C)Cc2c(c(N3CCOCC3)nc3sc(C(N)=O)c(N)c23)CO1	-5.66%
CCC(=O)NCCCc1nc(-c2ccccc2)no1	5.95%
CCN1CCN(c2oc(/C=C/c3ccccc3)nc2C#N)CC1	-63.1%
O=C(COC(=O)c1ccccc1Br)Nc1ccccc1F	-21%
O=P(O)(O)CCP(=O)(c1ccccc1)c1ccccc1	9.46%
Nc1ccc(S(=O)(=O)Nc2ccc(C(=O)c3ccccc3)cc2)cc1	-2.92%
CN(C)c1ccc(Sc2nnc(NC(=O)Nc3ccc(Cl)cc3Cl)s2)cc1	12.2%
Cn1c(=O)c2c(nc(Sc3ccccc3N)n2C)n(C)c1=O	11.4%
O=C1CCCC(O)=C1N=Nc1ccc(S(=O)(=O)N2CCOCC2)cc1	2.06%

Structure (SMILES)	hERG current change (%, negative = inhibition) at 10uM
COc1ccccc1CN1CCCC(N2CCN(c3ccc(F)cc3)CC2)C1 (stereo not shown)	-56.2%
Cc1ccc(CN2C(=O)N/C(=C/c3ccc(-c4ccc(C(=O)O)cc4)o3)C2=O)cc1	0.0417%
Cc1nc(Cc2nnc(SCC(=O)N(C)c3ccccc3)o2)cs1	15.9%
COc1ccc(N2CCN(C(=O)c3ccccc3Br)CC2)c([N+](=O)[O-])c1	-65.5%
CCCN1CCN(CCCNC(=S)Nc2ccc(OC)cc2)CC1	-22.8%
c1cnc2ccc(C(c3nnnn3C3CCCC3)N3CCN4CCCC4C3)cc2c1 (stereo not shown)	-45.2%
COc1ccc(C2=NS(=O)(=O)N(C)C(C(=O)Nc3ccc(C)cc3)=C2)cc1	-2.89%
O=C(Nc1cccc(S(=O)(=O)N2CCOCC2)c1)C1CCCN(C(=O)c2ccc(Cl)cc2)C1 (stereo not shown)	-32.4%
Cc1cc(C)n(C(C)CC(=O)Nc2ccc(-c3ccno3)cc2)n1 (stereo not shown)	1.47%
CCOC(=O)N1CCC(NC(=O)c2cc(C(=O)Nc3ccc(OCC)cc3)ccc2CO)CC1	9.27%
CCOC(=O)c1c(NC(=S)NCc2ccccc2)sc2c1CCN(C(=O)OCC)C2	32.8%
COc1ccc(CCNC(=O)C2CCN(C(=O)c3ccc(Cl)cc3)CC2)cc1	-12.8%
O=C(COC(=O)Cc1cccc2ccccc12)Nc1ccccc1-c1ccccc1	9.26%
O=C(NN=C1C2CC3CC(C2)CC1C3)c1cccc(S(=O)(=O)N2CCOCC2)c1	0.586%
CCCN(CC(=O)Nc1ccccc1C)C(=O)C1CCN(c2ncnc3sc(C)c(C)c23)CC1	-76.2%
O=C(CSc1nc2ccccc2n1CC(=O)N1CCCC1)N1CCN(C(=O)c2ccco2)CC1	-0.921%
Cn1nnc2c[n+](CC(=O)c3ccc(Cl)cc3)cc(Br)c21.[Br-]	-24.7%
Cc1ccc(/C([O-])=C(/C(=S)NCc2ccco2)[n+]2ccccc2)cc1[N+](=O)[O-]	-18%
Cc1cccc(NC(=O)NNS(=O)(=O)c2ccc(F)cc2)c1	-1.81%

— article PMC4336329 (PLoS ONE, 2015)
